This passage reports growth results from PubChem BioAssay (NCI).

Among the test systems are T-47D breast; BT-549 breast; MDA-MB-435 melanoma; SW-620 colon; MCF7 breast; HCT-116 colon; KM12 colon.
What all share (experiment): NCI-60 one-dose screen, 48 h (100 = growth as untreated, 0 = no growth, -100 = all killed)
Conditions in all cases: 10 µM unless noted

Structures are written as SMILES. The panel holds about 83,000 compounds, 20% with a hit somewhere; the sample as a whole holds those more often.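 A percent growth of 40 corresponds to 60% growth inhibition; 0 means no net growth; -100 means all cells died. Active threshold: below 10.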 Unmarked numbers belong to inactive results. The source made the active and inactive calls.

With `COc1c(CNC(=O)CCl)cc2[nH]c(C)cc2c1CNC(=O)CCl`, the growth in the experiment on T-47D breast was 59.2%; in the experiment on BT-549 breast, 58.9%; in the experiment on MDA-MB-435 melanoma, 50.4%; in the experiment with SW-620 colon, 55.1%; in the experiment with MCF7 breast, 36%; in the experiment on HCT-116 colon it was 41.7%. In addition, the growth with KM12 colon was 59.2%.

Take `N#C/C(=C\c1ccc(C#N)cc1)C(=O)c1ccccc1`: the growth is 65.4% in the experiment on T-47D breast; 112% in the experiment on BT-549 breast; 107% in the experiment on MDA-MB-435 melanoma; 109% in the experiment on SW-620 colon; 97.5% with MCF7 breast; 97.8% in the experiment on HCT-116 colon. For the same compound, the growth in the experiment on KM12 colon is 107%.

In the case of `N#Cc1ccc(OC(=O)Nc2c(Cl)cc(Cl)cc2Cl)cc1`, the growth is 91.6% in the experiment on T-47D breast; 113% with BT-549 breast; 96.4% with MDA-MB-435 melanoma; 118% with SW-620 colon; 100% in the experiment with MCF7 breast; 101% with HCT-116 colon. Moreover, in the experiment with KM12 colon, the growth was 107%.

Regarding `CC(=O)NNC(=S)N/C=C/c1c(C)ccc([N+](=O)[O-])c1[N+](=O)[O-]`, the growth in the experiment with T-47D breast is 110%; with BT-549 breast it was 99.9%; with MDA-MB-435 melanoma, 100%; in the experiment on SW-620 colon, 110%; in the experiment with MCF7 breast, 96.2%; in the experiment with HCT-116 colon, 89.9%. For the same compound, the growth in the experiment with KM12 colon is 97.2%.

On to `c1ccc(-c2ccc3ccccc3c2)cc1`, for which the growth was 81.4% with T-47D breast; 98.8% in the experiment on BT-549 breast; 103% in the experiment on MDA-MB-435 melanoma; 90.5% in the experiment with SW-620 colon; 82.2% in the experiment with MCF7 breast; 95.9% in the experiment with HCT-116 colon. The growth in the experiment on KM12 colon is 92.9%.

For the compound `CC(=O)OC(C)c1cccc(C#N)c1` (stereo not given), the growth in the experiment with T-47D breast is 99.1%; in the experiment on BT-549 breast it was 109%; with MDA-MB-435 melanoma, 113%; in the experiment on SW-620 colon, 98.2%; with MCF7 breast, 101%; in the experiment with HCT-116 colon, 100%. Besides, the growth in the experiment on KM12 colon was 104%.

As for `CC(=O)c1cc(O)ccc1O`, the growth in the experiment with T-47D breast is 108%; in the experiment with BT-549 breast, 90.9%; in the experiment on MDA-MB-435 melanoma it was 108%; with SW-620 colon, 114%; in the experiment with MCF7 breast, 101%; with HCT-116 colon, 103%. The growth with KM12 colon was 116%.

For the compound `CC(=O)N(CCCCCCN(C(C)=O)C(C)=O)C(C)=O`, the growth was 101% [100 µM] in the experiment on T-47D breast; 98.4% [100 µM] with BT-549 breast; 98.5% [100 µM] in the experiment with MDA-MB-435 melanoma; 108% [100 µM] in the experiment on SW-620 colon; 87.8% [100 µM] in the experiment on MCF7 breast; 101% [100 µM] in the experiment on HCT-116 colon. In the experiment on KM12 colon, the growth is 99.2% [100 µM].

On to `CC1CCC(C)(C)c2ccccc21` (stereo not given), for which the growth was 91.1% in the experiment on T-47D breast; 105% with BT-549 breast; 105% with MDA-MB-435 melanoma; 115% in the experiment on SW-620 colon; 91.4% in the experiment on MCF7 breast; 95.9% with HCT-116 colon. Also, in the experiment on KM12 colon, the growth is 106%.

As for `NC(=O)c1cc2c3ccccc3ccn2c1-c1ccccc1`, the growth in the experiment with T-47D breast was 88.7%; in the experiment on BT-549 breast, 25.5%; with MDA-MB-435 melanoma, -13.5% (active); with SW-620 colon it was 33.7%; in the experiment on MCF7 breast, 10.3%; in the experiment with HCT-116 colon it was -32.6% (active). In addition, the growth in the experiment with KM12 colon was 4.03% (active).

As for `CCOc1ccc(C(=O)O)cc1`, the growth was 100% in the experiment with T-47D breast; 96.7% with BT-549 breast; 104% in the experiment on MDA-MB-435 melanoma; 99.7% in the experiment on SW-620 colon; 94% in the experiment with MCF7 breast; 99% in the experiment with HCT-116 colon. Besides, the growth in the experiment with KM12 colon is 112%.

Turning to `O=C(O)CC1=CCCCC1`, the growth in the experiment with T-47D breast was 109%; in the experiment with BT-549 breast, 96.1%; in the experiment with MDA-MB-435 melanoma it was 101%; in the experiment with SW-620 colon it was 98.2%; with MCF7 breast, 96.7%; in the experiment on HCT-116 colon it was 104%. Besides, the growth with KM12 colon was 98%.

Regarding `CC(C)c1ncc([N+](=O)[O-])n1C`, the growth with T-47D breast was 101%; with BT-549 breast, 103%; with MDA-MB-435 melanoma it was 136%; with SW-620 colon, 98%; in the experiment with MCF7 breast it was 97.2%; in the experiment on HCT-116 colon, 107%. For the same compound, in the experiment with KM12 colon, the growth was 111%.

In the case of `Nc1ccccc1SC1CC(=O)N(c2ccc(Cl)c(Cl)c2)C1=O` (stereo not given), the growth in the experiment on T-47D breast was 74.8%; in the experiment on BT-549 breast, 124%; in the experiment with MDA-MB-435 melanoma, 101%; in the experiment on SW-620 colon it was 98.8%; in the experiment with MCF7 breast, 112%; with HCT-116 colon, 87.4%. The growth in the experiment with KM12 colon is 100%.

Turning to `CCOC(=O)c1cc(C)[nH]c(=O)c1C#N`, the growth with T-47D breast is 107%; with BT-549 breast, 92.9%; in the experiment on MDA-MB-435 melanoma it was 86%; in the experiment with SW-620 colon, 107%; in the experiment on MCF7 breast, 104%; with HCT-116 colon, 99.9%. Further, in the experiment with KM12 colon, the growth is 103%.

For `CC(=O)N=c1ccc2nc3c(cc(N)c4ccccc43)oc-2c1`, the growth with T-47D breast was -57.8% (active); in the experiment on BT-549 breast, 10.4%; in the experiment on MDA-MB-435 melanoma, -82.3% (active); in the experiment on SW-620 colon it was -88.7% (active); in the experiment with MCF7 breast, -74.9% (active); with HCT-116 colon, -45.2% (active). For the same compound, the growth in the experiment on KM12 colon is -59.9% (active).

Turning to `c1ccc(Nc2ccccn2)nc1`, the growth is 84.6% in the experiment on T-47D breast; 108% in the experiment on BT-549 breast; 104% in the experiment on MDA-MB-435 melanoma; 108% in the experiment with SW-620 colon; 84.9% with MCF7 breast; 99.8% with HCT-116 colon. Also, the growth in the experiment with KM12 colon is 116%.

On to `O=[n+]1ccn([O-])c2ccccc21`, for which the growth in the experiment with T-47D breast was 92.4%; with BT-549 breast, 92.5%; in the experiment with MDA-MB-435 melanoma, 101%; in the experiment on SW-620 colon, 93.9%; with MCF7 breast it was 95.8%; in the experiment on HCT-116 colon, 95.7%. In the experiment on KM12 colon, the growth is 99%.

With `C=C(C)[C@@H]1CC[C@]2(CO)CC[C@]3(C)[C@H](CC[C@@H]4[C@@]5(C)CC[C@H](O)C(C)(C)[C@@H]5CC[C@]43C)[C@@H]12`, the growth in the experiment with T-47D breast was 32.2%; in the experiment on BT-549 breast, 49.3%; in the experiment on MDA-MB-435 melanoma, 77.9%; with SW-620 colon it was 54.6%; with MCF7 breast it was 42.9%; in the experiment with HCT-116 colon, 1.87% (active). Besides, in the experiment on KM12 colon, the growth was 49.1%.

On to `O=C(O)C1CCCN1C(=O)OCc1ccccc1` (stereo not given), for which the growth in the experiment on T-47D breast was 102%; in the experiment with BT-549 breast, 85.8%; in the experiment on MDA-MB-435 melanoma it was 102%; in the experiment on SW-620 colon it was 111%; in the experiment with MCF7 breast, 90%; in the experiment with HCT-116 colon, 107%. Besides, in the experiment on KM12 colon, the growth is 113%.
